Reference: PubChem BioAssay AID1159580 (chemical genetic matrix, 2015)
Screen size: about 5,500 compounds; about 2,000 (36%) were called active. Inconclusive results (about 18%) are left out. No stated cut-off is given here; in the data, active means normalized growth mostly below about 0.91 (no sharp cut-off); inconclusive means no clear call, values can overlap the other calls; inactive means mostly above about 0.92. The list shows a part of the results.

Assay: chemical genetic growth profiling, strain panel (AID 1159580);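 further: tested at 20 µM; growth read once vehicle control cultures reached saturation at 30 °C; 1 = growth at the plate median or of vehicle wells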
Conditions: S. cerevisiae deletion strains, growth OD

Measured: normalized growth

COCCCCC(=NOCCN)c1ccc(C(F)(F)F)cc1
inactive: locus YAL040C, strain CLN3, stronger effect = lower value 0.994 | locus YCL061C, strain MRC1 (second series), stronger effect = lower value 0.997 | locus YDR363W, strain ESC2, stronger effect = lower value 0.975 | locus YER002W, strain NOP16, stronger effect = lower value 1 | locus YJR075W, strain HOC1, stronger effect = lower value 0.992 | locus YNL153C, strain GIM3, stronger effect = lower value 1.02 | locus YNL175C, strain NOP13, stronger effect = lower value 1.01 | locus YNL197C, strain WHI3, stronger effect = lower value 1 | locus YNL224C, strain SQS1, stronger effect = lower value 1.02 | locus YNL322C, strain KRE1, stronger effect = lower value 0.988 | locus YOR083W, strain WHI5 (second series), stronger effect = lower value 0.993
